Most compounds without a hit are left out; they make up all but 10% or so of the library.
ELG1 DNA repair: inhibitors of ELG1-dependent DNA repair in HEK293T cells | HEK293T ELG1-luciferase reporter, luminescence, 16 h; DNA damage induced by 5-fluorouridine | Potency, µM (series often up to 46.1 µM), hits mostly inhibitors | 330,000 compounds, 2.3% hits | AID 504467; note: nearly all actives have a fitted effect of over 55% in size
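Step one: seed 2,000 cells per well. Step two: pin-transfer compound or DMSO alongside 5-fluorouridine. Step three: incubate 16 hr, 37 °C, 5% CO2. Step four: add ONE-Glo, wait 30 min, read luminescence.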
SW480 rerep: DNA re-replication induction in SW480 cells. SW480 DNA re-replication, Hoechst DNA content imaging, 48 h. Potency, µM (highest dose often 46.1 µM), usual class: activators. 340,000 compounds, 1.8% hits. AID 624297; note: nearly all actives have a fitted effect of over 55% in size
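SW480 cells exposed to compounds for 48 hr at 37 C, 5% CO2, then Hoechst-stained 40 min. Nuclear DNA content imaged by fluorescence scanning (405 nm excitation, 500-530 nm emission); re-replication scored as increased high-intensity nuclei.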
MCF10A rereplic: DNA re-replication induction in MCF 10a cells; 350,000 compounds, 2.9% hits; MCF 10A DNA re-replication, Hoechst nuclear intensity, 48 h; AID 624296; Potency, µM (highest dose often 46.1 µM), actives largely listed as activators; note: nearly all actives have a fitted effect of over 50% in size
Gal4-VP16 FLuc: counter-screen for ROR gamma inhibitors: Gal4-VP16 reporter. Drosophila S2 Gal4-VP16 UAS-luciferase, luminescence, 20 h. Potency, µM (top dose mostly 53.6 µM), actives largely listed as inhibitors. 310,000 compounds, 3.5% hits. AID 2546;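 note: Gal4-VP16 expression switched on by copper sulfate through the metallothionein promoter; nearly all actives have a fitted effect of over 50% in size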
RORgamma inh: blocks mouse ROR gamma transcriptional activity. Drosophila S2 Gal4-RORgamma UAS-luciferase reporter, 20 h. AID 2551. Potency, µM (titrated, usually from 53.6 µM), actives largely listed as inhibitors. P51450. 310,000 compounds, 5.4% hits; note: nearly all actives have a fitted effect of over 60% in size
Target sequence (P51450 whole entry, looked up, the tested form may be a part): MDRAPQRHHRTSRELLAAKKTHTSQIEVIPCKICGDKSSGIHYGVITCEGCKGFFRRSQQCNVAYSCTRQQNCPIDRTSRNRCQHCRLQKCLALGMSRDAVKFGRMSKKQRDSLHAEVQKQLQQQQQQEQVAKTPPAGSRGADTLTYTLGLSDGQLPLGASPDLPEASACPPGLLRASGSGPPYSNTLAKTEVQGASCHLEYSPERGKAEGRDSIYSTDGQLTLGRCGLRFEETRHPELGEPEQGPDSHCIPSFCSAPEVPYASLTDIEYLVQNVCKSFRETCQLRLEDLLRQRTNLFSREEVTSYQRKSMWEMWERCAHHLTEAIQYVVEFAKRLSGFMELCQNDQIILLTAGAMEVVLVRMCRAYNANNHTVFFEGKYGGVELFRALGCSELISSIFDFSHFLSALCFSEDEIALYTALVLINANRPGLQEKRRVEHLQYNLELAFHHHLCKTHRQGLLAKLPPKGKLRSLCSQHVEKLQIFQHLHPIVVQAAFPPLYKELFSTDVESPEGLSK
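Using a luciferase readout, inhibitors were identified by reduced reporter activity in Drosophila cells coexpressing a copper-inducible Gal4–ROR gamma fusion and UAS-driven Photinus luciferase, incubated 20 hr after 700 uM copper sulfate.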
Numbers stand for hits; . = inactive; ? = inconclusive; / = not tested or not shown. Calls come from the whole dose curve; as a rule, active = well fitted curve in the direction sought with a large enough effect; inconclusive = small, poorly fitted or top-dose-only effect, or another doubt; inactive = no such curve, though single readings can be large; an effect the other way counts as inactive or inconclusive.

SMILES	ELG1 DNA repair	SW480 rerep	MCF10A rereplic	Gal4-VP16 FLuc	RORgamma inh
CCCCCC(=O)Nc1nnc(CCc2ccccc2)s1	.	.	.	?	12.6µM
C=CCn1c(=N)c(C(=O)NCCCOC)cc2c(=O)n3cccc(C)c3nc21	.	?	4.1µM	.	.
C=CCC(CC=C)(NC(=O)c1ccccc1)c1ccccc1	.	.	.	18µM	.
CC(C)c1ccc(/C=C/C(=O)Nc2nncs2)cc1	?	.	.	.	13µM
COCCOC(=O)c1c(NC(=O)COC(=O)Cc2cccc(OC)c2)sc(C(N)=O)c1C	?	.	.	.	.
O=S(=O)(c1cccc2nsnc12)N1CCCCC1	.	.	.	.	.
CCOc1cc(NC(=S)NCCc2ccccc2)c(OCC)cc1NC(C)=O	?	.	.	.	11µM
C/C(=N\NC(=O)c1ccc(Cl)cc1)c1ccc2[nH]ccc2c1	?	.	.	.	.
COc1ccccc1C(=O)NC(=O)COC(=O)Cn1[nH]c(=O)c2ccccc2c1=O	.	.	.	/	/
O=C(c1ccco1)N1CCN(C(=O)C2CC(=O)N(c3ccccc3)C2)CC1 (configuration not stated)	.	.	.	.	.
COCC(C)n1c(-c2ccc3c(c2)NC(=O)CO3)csc1=Nc1ccc(OC(F)F)cc1 (configuration not stated)	?	?	3.3µM	?	?
COc1cccc(OC)c1C1=CC(=O)C[C@H](c2ccc3c(c2)OCO3)C1	9.2µM	?	?	/	/
CCc1ccccc1NC1Nc2cc(C)nn2S1 (configuration not stated)	.	.	.	12.6µM	5.62µM
COc1ccc(/C=N/NC(N)=S)cc1OC(=O)c1cccc2ccccc12	?	?	?	5µM	2.5µM
CCCCC1CCC(c2ccc(C(N)=O)cc2)CC1 (configuration not stated)	.	.	.	.	.
COc1ccc(/C=C/C(=O)N(C)CC(=O)Nc2cccc(F)c2)cc1S(=O)(=O)N1CCCCC1	?	21µM	?	/	/
Cc1ccc(Sc2ncccc2O)cc1	/	.	.	/	/
Cc1cc(F)ccc1NC(=O)CCc1ccc(S(=O)(=O)N2CCOCC2)cc1	.	.	.	/	/
N#Cc1ccc(N)cc1OCCCN1CCCCC1	/	.	.	/	/
S=C1NNC2(CC3CC2C2CCCC32)NN1 (configuration not stated)	.	.	.	.	?
Cc1cccc(Cn2ccc(N)n2)c1	.	.	.	.	.
Cc1cc(C)nc(N2CCCC(C(=O)NNC(=O)c3ccncc3)C2)n1 (configuration not stated)	.	.	?	.	.
CC(C)Cc1nnc(NC(=O)CCC(=O)N2CCN(c3ccc([N+](=O)[O-])cc3)CC2)s1	9.2µM	?	.	.	.
Cc1ccc(OCC(=O)NC2=NCCS2)cc1	.	.	.	.	.
CCOc1cc(CN2CCN(C(=O)c3ccco3)CC2)ccc1OC	.	.	.	.	.
SMILES	ELG1 DNA repair	SW480 rerep	MCF10A rereplic	Gal4-VP16 FLuc	RORgamma inh
COc1ccc(Nc2nnc(C)c(=O)[nH]2)c(OC)c1	.	.	.	.	.
Cc1c2c(n3c(nc4ccccc43)c1C#N)N(CCN(C)C)CC2	.	9.2µM	16.4µM	.	.
Cc1cc2oc(=O)cc(Cn3ncc(Cl)c(Cl)c3=O)c2cc1Cl	?	2.6µM	7.3µM	?	.
Cc1ccc(-c2cc(C(F)(F)F)n3ncc(C(=O)NCc4ccco4)c3n2)cc1	?	.	.	.	.
CCSc1ccc([C@@H]2[C@H]3C(=O)N(CC)C(=O)[C@H]3[C@]3(C(=O)OC)CCCCN23)cc1OC	.	.	?	/	/
COCCN(C(=S)Nc1ccc(C(C)C)cc1)C(C)c1cccs1 (configuration not stated)	.	.	?	?	3.5µM
O=S(=O)(c1ccc(Oc2ncnc3scc(-c4ccccc4)c23)cc1)N1CCOCC1	?	.	21µM	.	?
CS(=O)(=O)c1ccc(Cl)c(NC(=O)CCl)c1	?	?	?	.	14.1µM
